Measurements taken from the supplement of paper PMC8253809.
Several values for one entry are separate records, joined by “and”; a condition that tells them apart may be missing. Equal values may be shown once.

Tests used:
Assay in all cases: growth inhibition (% activity, log2 RLU normalised to DMSO / staurosporine); higher = more growth inhibition
Conditions in all cases: 33 µM
DIPGX29 = tested on: DIPGX29 (H3.3 K27M diffuse intrinsic pontine glioma line)
Outline: (§1)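 Approved drugs were tested in triplicate at a single final concentration of about 33 μM for 7 days at 37 °C, 5% CO2, on pHGG cell lines and H9-derived neural stem cells. Readout was CellTiter-Glo luminescence, log2-transformed and scaled per plate to % activity between solvent and positive control wells. The median over replicates gives the growth-inhibition value.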

DIPGX37 = tested on: DIPGX37 (H3.3 K27M diffuse intrinsic pontine glioma line)
Outline: as §1

DIPGX7 = tested on: DIPGX7 (H3.3 K27M diffuse intrinsic pontine glioma line)
Outline: as §1

DIPGX9 = tested on: DIPGX9 (diffuse intrinsic pontine glioma line)
Outline: as §1

HGGX39 = tested on: HGGX39 (paediatric high-grade glioma line)
Outline: as §1

HGGX6 = tested on: HGGX6 (H3.3 G34R paediatric high-grade glioma line)
Outline: as §1

HNSC = tested on: HNSC
Outline: as §1

SUDIPGIV = tested on: SUDIPGIV (diffuse intrinsic pontine glioma line)
Outline: as §1

SUDIPGVI = tested on: SUDIPGVI (diffuse intrinsic pontine glioma line)
Outline: as §1

SUDIPGXIII = tested on: SUDIPGXIII (diffuse intrinsic pontine glioma line)
Outline: as §1

Compound	growth inhibition (DIPGX29)	growth inhibition (DIPGX37)	growth inhibition (DIPGX7)	growth inhibition (DIPGX9)	growth inhibition (HGGX39)	growth inhibition (HGGX6)	growth inhibition (HNSC)	growth inhibition (SUDIPGIV)	growth inhibition (SUDIPGVI)	growth inhibition (SUDIPGXIII)
COc1cc(C(C)=O)ccc1OCCCN1CCC(c2noc3cc(F)ccc23)CC1	1.79%	0.322%	12.7%	0.361%	4.35%	0.871%	0.367%	2.3%	-12.2%	4.02%
COCCOC(=O)C1=C(C)NC(C)=C(C(=O)OC(C)C)C1c1cccc([N+](=O)[O-])c1 (stereo not given)	-0.32%	0.964%	-0.466%	0.313%	1.43%	-1.47%	2.29%	0.263%	1.28%	2.89%
C[C@]12C=CC(=O)C=C1CC[C@H]1[C@@H]3C[C@@H](O)[C@](O)(C(=O)CO)[C@@]3(C)C[C@H](O)[C@@]12F	0.877%	1.05%	-1.73%	3.73%	-0.649%	-0.097%	-1.58%	-3.68%	0.457%	1.54%
O=c1[nH]c(=O)n([C@H]2C[C@H](O)[C@@H](CO)O2)cc1I	0.0722%	-1.6%	-3.14%	-0.0918%	-2.1%	-0.2%	17.9%	-1.37%	-0.112%	0.635%
CCCC(=O)[O-].[Na+]	-1.17%	-2.44%	-0.966%	0.792%	0.723%	0.649%	-2.84%	-1.12%	0.269%	0.879%
O=NO	0.973%	1.57%	-0.944%	0.322%	0.656%	1.76%	-0.386%	-0.178%	1.15%	-0.00307%
COC(=O)Nc1nc2cc([S+]([O-])c3ccccc3)ccc2[nH]1 (stereo not given)	4.96%	6.45%	4.77%	5.87%	4.89%	4.72%	19.2%	6.67%	5.46%	0.605%
Oc1ccc(/C=C/c2cc(O)cc(O)c2)cc1	2.03%	-0.532%	4.05%	1.48%	1.37%	2.36%	3.97%	-5.92%	1.29%	-0.764%
CC(=O)OCC(=O)[C@@]1(O)CC[C@H]2[C@@H]3CCC4=CC(=O)C=C[C@]4(C)[C@H]3[C@@H](O)C[C@@]21C	2.24%	0.724%	2.19%	3.92%	5.57%	2.03%	1.11%	2.53%	-1.15%	2.13%
CC(C[N+](C)(C)C)OC(N)=O (stereo not given)	-2.19%	0.0509%	-1.77%	0.0426%	-1.35%	-2.06%	-4.04%	-1.69%	-2.52%	0.126%
Cc1cccc(Nc2ccncc2S(=O)(=O)NC(=O)NC(C)C)c1	-1.52%	1.45%	-0.371%	-0.205%	1.47%	-0.821%	-0.596%	-1.46%	1.11%	1.52%
CN(C)CCc1c[nH]c2ccc(C[C@H]3COC(=O)N3)cc12	-3.13%	-2.1%	0.0297%	-2.64%	-3.04%	-3.73%	-3.71%	-3.68%	-7.46%	-1.12%
C[N+](C)(C)CCCCCC[N+](C)(C)C	-5.28%	-1.26%	0.491%	-2.94%	-1.88%	-5.38%	11.7%	-2.32%	-9.56%	0.369%
O=C(O)C[C@H](O)C[C@H](O)/C=C/c1c(C2CC2)nc2ccccc2c1-c1ccc(F)cc1	16.1%	-2.02%	38.6%	7.33%	48.3%	30.8%	56.2%	39.9%	33.5%	32.8%
CC(C)(C)CC(C)(C)c1ccc(O)c(Cc2ccc(Cl)cc2Cl)c1	1.52%	-4.36%	1.89%	0.915%	0.861%	-1.71%	13.3%	3.83%	-0.854%	3.25%
CCOC(=O)c1ncn2c1CN(C)C(=O)c1cc(F)ccc1-2	1.51%	1.71%	0.351%	4.52%	2.75%	0.552%	0.0947%	-1.75%	2.57%	2.26%
CCOC(=O)C1=C(C)NC(C)=C(C(=O)OC)C1c1cccc(Cl)c1Cl (stereo not given)	2.2%	0.16%	2.82%	2.94%	6.84%	-1.45%	5.27%	3.57%	1.79%	-2.05%
Cc1c(-c2ccc(O)cc2)n(Cc2ccc(OCCN3CCCCCC3)cc2)c2ccc(O)cc12	22.4%	0.0572%	20.3%	1.94%	8.64%	16.4%	26.1%	18.8%	-5.95%	1.05%
CC(C)CN(C[C@@H](O)[C@H](Cc1ccccc1)NC(=O)O[C@H]1CCOC1)S(=O)(=O)c1ccc(N)cc1	-0.715%	-0.112%	-0.0284%	-0.297%	-0.345%	-0.047%	-1.76%	-2.74%	-1.11%	0.567%
C[C@]12C=CC(=O)C=C1CC[C@@H]1[C@@H]2[C@@H](O)C[C@@]2(C)[C@H]1CC[C@]2(O)C(=O)CO	0.548%	0.082%	-0.697%	2.79%	1.22%	-0.621%	1.3%	-0.906%	1.51%	0.983%
CCn1cc(C(=O)O)c(=O)c2cc(F)c(N3CCNCC3)nc21	-0.406%	0.315%	-0.279%	-2.11%	0.108%	-1.99%	2.46%	0.478%	0.763%	0.429%
CN1[C@@H]2CC[C@H]1C[C@@H](OC(c1ccccc1)c1ccccc1)C2	4.24%	-1.03%	6.35%	2.77%	6.58%	5%	9.97%	2.1%	3.58%	0.606%

Compound	growth inhibition (DIPGX29)	growth inhibition (DIPGX37)	growth inhibition (DIPGX7)	growth inhibition (DIPGX9)	growth inhibition (HGGX39)	growth inhibition (HGGX6)	growth inhibition (HNSC)	growth inhibition (SUDIPGIV)	growth inhibition (SUDIPGVI)	growth inhibition (SUDIPGXIII)
O=S(=O)(O)Oc1ccc(C(c2ccc(OS(=O)(=O)O)cc2)c2ccccn2)cc1	-1.54%	-1.27%	-2.88%	-1.22%	-0.859%	-1.53%	-1.57%	-2.15%	-2.91%	0.476%
C[C@@H](O[C@H]1OCCN(Cc2nn(P(=O)(O)O)c(=O)[nH]2)[C@H]1c1ccc(F)cc1)c1cc(C(F)(F)F)cc(C(F)(F)F)c1	6.53%	2.67%	3.46%	4.01%	11.6%	5.75%	4.2%	16.2%	3.61%	11.4%
Cc1cccc(C)c1OCC(C)N (stereo not given)	-3.9%	-0.481%	-1.91%	-1.51%	-0.858%	-1.81%	-4.52%	-0.767%	-2.5%	0.823%
C[C@@H]1CC(=O)NN=C1c1ccc(NN=C(C#N)C#N)cc1	1.15%	-0.996%	1.39%	4.28%	4.26%	2.45%	5.57%	5.05%	1.51%	0.449%
Nc1ccn([C@@H]2O[C@H](CO)[C@@H](O)C2(F)F)c(=O)n1	16.7% and 17.4%	13.6% and 13%	16.9% and 16.6%	20.2%	20.4% and 20%	13.5% and 14.1%	52.4% and 59.5%	41.6% and 46%	4.24% and 4.14%	9.89% and 11.3%
Nc1nc(=O)c2c([nH]1)NCC(CNc1ccc(C(=O)N[C@@H](CCC(=O)O)C(=O)O)cc1)N2C=O (stereo not given in full)	-0.552%	0.652%	-1.46%	-0.907%	-0.954%	-0.876%	0.438%	-1.59%	0.511%	-0.342%
COc1cc(OC)c(C(=O)CCCN2CCCC2)c(OC)c1	-0.72%	1.82%	0.0577%	0.123%	1.04%	-0.405%	-0.558%	-0.0523%	0.936%	2.53%
COc1ccc(CNc2nc(N3CCC[C@H]3CO)ncc2C(=O)NCc2ncccn2)cc1Cl	-1.4%	-6.17%	-0.329%	-0.502%	-0.964%	-0.0101%	-2.71%	-1.36%	-2.1%	-0.559%
CC(C)(CO)[C@@H](O)C(=O)NCCC(=O)O	-2.53%	-0.522%	-0.818%	-0.68%	-0.909%	-0.397%	-0.802%	-0.366%	-3.69%	1.65%
COCCCOc1cc(C[C@@H](C[C@H](N)[C@@H](O)C[C@H](C(=O)NCC(C)(C)C(N)=O)C(C)C)C(C)C)ccc1OC	2.63%	-0.699%	1.89%	6.01%	3.87%	1.44%	2.36%	-3.1%	2.75%	0.132%
Nc1nc(=O)[nH]cc1F	1.91%	1.71%	2.65%	3.09%	1.88%	1.43%	1.22%	0.252%	2.66%	-3.23%
COc1cc2c(cc1O)CC[C@@H]1[C@@H]2CC[C@]2(C)[C@@H](O)CC[C@@H]12	9.48%	1.66%	9.77%	16.5%	13.2%	11.7%	53.5%	20.7%	-1.23%	1.78%
Clc1ccc2nsnc2c1NC1=NCCN1	-1.22%	-2.25%	-1.44%	-1.35%	-0.915%	-1.61%	-2.35%	-2.55%	-2.56%	-1.44%
O.O.O.O.O=C([O-])CC(O)(CC(=O)[O-])C(=O)[O-].[Li+].[Li+].[Li+]	1.75%	1.97%	1.43%	0.467%	-0.0466%	-1.34%	26.2%	0.611%	1.36%	-0.99%
C#Cc1cccc(Nc2ncnc3cc(OCCOC)c(OCCOC)cc23)c1	4.75%	0.211%	3.55%	2.64%	5.69%	6.15%	20.9%	-5.33%	3.91%	1.17%
CCOC(=O)CC(=O)N1CCSC1COc1ccccc1OC (stereo not given)	2.29%	3.41%	3.11%	1.18%	5.96%	2.78%	3.53%	4.58%	2.42%	-0.201%
CC12CC3CC(C)(C1)CC(N)(C3)C2	0.0357%	-0.52%	0.741%	1.54%	1.57%	1.17%	-0.299%	0.153%	0.617%	1.06%
C[C@]12CC[C@@H]3c4ccc(O)cc4C[C@@H](CCCCCCCCC[S+]([O-])CCCC(F)(F)C(F)(F)F)[C@H]3[C@@H]1CC[C@@H]2O (stereo not given in full)	0.0636%	0.16%	0.804%	-0.923%	8.06%	-1.09%	2%	-0.255%	-0.348%	2.55%
CNCC[C@@H](Oc1ccccc1C)c1ccccc1	1.02%	2.33%	2.36%	0.537%	2.58%	-1.18%	8.5%	3.36%	4.57%	1.41%
CN1C(C(=O)Nc2ccccn2)=C(O)c2ccccc2S1(=O)=O	-1.78%	1.01%	-0.635%	-1.57%	0.433%	-2.07%	2.62%	-1.29%	0.752%	-1.07%
CC(=O)O[C@]1(C(C)=O)CC[C@H]2[C@@H]3C=C(C)C4=CC(=O)CC[C@]4(C)[C@H]3CC[C@@]21C	0.869%	1.56%	2.71%	1.56%	-0.284%	-3.03%	-2.32%	-1.52%	-0.924%	1.41%
